# Tested on: RARb:RXRa (NR concentration 270 nM, RXRa partner concentration 90 nM)
# Assay: PBM binding z-score (relative to random genomic background probes); higher = stronger binding; sequences stand for … in GC…GCGATTGACAGCGTAGAATGAAGG
# How it was run: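 The probes on custom Agilent 4×180K protein-binding microarrays were double-stranded, with 34-nt variable regions bearing direct-repeat seeds, single-nucleotide variants, half-site ablations and random human genomic background sequences. Incubation lasted 1 h with ligand-free nuclear receptor dimers in PBS pH 7.4, 2% milk, 0.02% Triton X-100, 1 mM DTT, 0.2 mg/mL BSA and 0.4 mg/ml salmon testes DNA. Antibodies against each partner (one per run) detected bound dimers, and fluorescence scans were regression-normalized. Binding z-scores take the random background probes as reference.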
row,Sequence,PBM binding z-score
1,AGAATCAGGTTATTAAGATCAGGGAATTGCGGTC,1
2,TCGAGTAGGTTAGGGGTATTCAGAATGGCGTCGA,0.589
3,CCTACTGGGCCCTTCAGAGGTCATTGATCATATG,2.58
4,GAGACTGGGGCAAAGCAGGTTACCATAAGGTTGG,1.14
5,CCCACTGGGCCACGAAAGGTCATTGATTCAGTGA,4.1
6,CCAGACAGGTGAGAAGGTCACTCAGCCTCGATTA,3.58
7,ATCGAAAGCTCGTGAGGTGAGTATACAGAAAGGC,0.0466
8,TCTAGTTGGTCAAAGGTCACACATTCGAAATGCG,5.06
9,TAGCGTAGGTCAGATCGGGCCAGTATACGCTATA,3.07
10,TCTGGTAGATCAAAGGTTAAGAAAGCCGAAGCCT,1.91
11,CGTCCAAGGTCAAGGTCAGTCAAAGAGACTCGAA,5.83
12,TCATATAGGTAAAGGTGAAAGTCGAACGATATGA,2.1
13,ACAGACAGGTGAGTGAAGGCAACTCAGCTGGACG,0.403
14,AGAATGAGGTTATTAAGCTCAGGGAATTGCGGTC,1.09
15,CGTCCAAGGTAAGCAGGTCAGTGAAAGCGACGTG,1.89
16,ACTAGTTTGTCAGCTGAGGTCACACACAATTCGG,3.28
17,TCTTGTAGATCAGCAGGTTCAGAAAGCTGGCCAA,0.0377
18,ACAGACAGGTGAGTGAAGGAAACTCAGCTGGACG,-0.0129
19,TCTTGTAGATCAAAAGAGGTTAAGAAAGTGCGCT,0.887
20,TTACCGAGGTGAAGGTCGTTGATCCCTCTGTAGA,2.11
21,CCGAGTAGGTTATGAGGCATTCAGGCAACGGTGA,0.501
22,CGAACTAGGTCATGCAGGACAGTGAATACATTGA,3.92

# Reference: the supplement of paper PMC6555819
